The campaign covered roughly 7,400 compounds. About 4,100 (55%) were called active.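 Rule for the calls: active = inhibition of yeast growth at or above a set limit in either of two repeat tests at 20 µM; inactive = the rest.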 The set was probably picked from earlier hits. The list is a sample of the results.
Test: growth inhibitors of tim10-1 mutant yeast, confirmation, single concentration, luminescence, S. cerevisiae (AID 463213);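 note: tim10-1 mutant grown at permissive 25 °C to find synthetic lethal compounds; 0% = DMSO yeast wells and 100% = medium wells without yeast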
Details: S. cerevisiae tim10-1 ts strain growth, BacTiter-Glo, 24 h; at 20 µM; stronger effect = higher value
With `Cc1ccc(C(=O)NC(=S)Nc2ccccc2C)cc1` the inhibition was 29.8% (active). In the case of `Cc1ccc(C(=O)COc2cccc(NC(=O)c3ccco3)c2)cc1`, the inhibition is reported as 5.8% (inactive). In the case of `CCOC(=O)c1c(N)nn(C(=O)c2ccccc2)c1-c1ccccc1`, the inhibition is reported as 16.3% (inactive). In the case of `CCc1ccc2oc(-c3ccc(N)cc3)nc2c1`, the inhibition is reported as 41.8% (active). With `O=c1nc2s/c(=C\c3ccco3)c(=O)n2nc1Cc1ccccc1` the inhibition was 66.9% (active). With `CCc1cc(C(N)=O)c(NC(=O)c2ccc(OC)cc2)s1` the inhibition was 58.2% (active). With `Cc1cccc(OCCNC(=S)NC(=O)c2cccnc2)c1` the inhibition was 27.1% (inactive). With `CC(=NCc1ccco1)c1c(C(F)(F)F)[nH]n(-c2nc3ccccc3s2)c1=O` the inhibition was 63.5% (active). With `CSC(=S)N/N=C/c1c[nH]c2ccccc12` the inhibition was 41.7% (active). In the case of `OC(CNCC1CCCO1)Cn1c2ccc(Br)cc2c2cc(Br)ccc21` (configuration not stated), the inhibition is reported as 3.65% (inactive). With `Cc1[nH]c(=O)c(C(=O)/C=C/c2ccccc2)c2c1CCCC2` the inhibition was 50.3% (active). In the case of `COC(=O)c1c(NC(=O)COc2ccc(Cl)cc2Cl)sc2c1CC(C)(C)NC2(C)C`, the inhibition is reported as 14.3% (inactive). In the case of `Cc1[nH]c2ccccc2c1C(=O)COC(=O)c1c(-c2ccccc2)noc1C`, the inhibition is reported as 45.4% (active). In the case of `Cc1cccc(/C(N)=N/OC(=O)c2ccccc2Cl)c1`, the inhibition is reported as 50.9% (active). For `CSc1ccc(S(=O)(=O)NCc2ccc(Cl)cc2)cc1`, the inhibition was 30.4% (active). With `CCOC(=O)C/C(C)=N\Nc1ccc([N+](=O)[O-])cc1[N+](=O)[O-]` the inhibition was 9.35% (inactive). In the case of `CCn1c(/C=C/c2ccc([N+](=O)[O-])o2)nc2ccccc2c1=O`, the inhibition is reported as 45.9% (active). In the case of `N#CC1(C#N)C(C(=O)C23CC4CC(CC(C4)C2)C3)C12CCOCC2` (configuration not stated), the inhibition is reported as 41.9% (active). In the case of `Cc1cccc(N=Nc2c(O)[nH]c3ccc(F)cc23)c1`, the inhibition is reported as 51.5% (active). In the case of `NC(=O)c1sc2nc3c(c(-c4ccccc4)c2c1N)CCC3`, the inhibition is reported as 19.1% (inactive). With `O=C(CCc1ccccc1)Nc1ncc([N+](=O)[O-])s1` the inhibition was 25% (inactive). In the case of `CCc1nc(C)cn1S(=O)(=O)c1cc([N+](=O)[O-])ccc1Cl`, the inhibition is reported as 47.8% (active). In the case of `O=C(/C=C/c1ccccc1)c1ccccc1O`, the inhibition is reported as 56.2% (active). With `CC(c1ccco1)N(C(=O)Nc1ccccc1)C1CCCCC1` (configuration not stated) the inhibition was 19.4% (inactive). With `CC(=O)Cc1nsc(NC(=O)c2csc3c2CCCC3)n1` the inhibition was 29.6% (inactive). For `COc1ccc(Cn2c(-c3ccc(Cl)cc3)c[n+]3ccccc23)cc1`, the inhibition was 32.9% (active). In the case of `Cc1sc2ncnc(SCC(=O)Nc3ccc(CN4CCCC4)cc3)c2c1C`, the inhibition is reported as 23.3% (inactive). With `O=C(/C=C/Sc1ncn[nH]1)c1ccc(Cl)cc1` the inhibition was 69.7% (active). With `Cc1ccc(Nc2nc(-c3ccc(O)cc3O)cs2)nc1` the inhibition was 27.6% (active). For `N#C/C(=C\c1cccnc1)C(=O)Nc1ccc(SC(F)F)cc1`, the inhibition was 17.2% (inactive). For `CC(=O)Nc1ccc(/C=C/C(=O)c2ccccc2)cc1`, the inhibition was 36.3% (active). In the case of `COc1ccc(C(C[N+](=O)[O-])n2nc(C)cc2C)cc1` (configuration not stated), the inhibition is reported as 38.1% (active). With `N/C(=N\OC(=O)CCc1ccccc1)c1ccc(Cl)cc1` the inhibition was 57.7% (active). With `COc1ccccc1NC(=O)C1=C(C)Nc2nnnn2C1c1cccc(Br)c1` (configuration not stated) the inhibition was 28.7% (inactive). In the case of `COC(=O)c1ccc(NC(=O)c2ccccc2NS(=O)(=O)c2ccccc2)cc1`, the inhibition is reported as 19.4% (inactive). With `O=C(COc1ccccc1Cl)N1N=C(c2cccs2)CC1c1ccco1` (configuration not stated) the inhibition was 27.8% (inactive). With `COc1ccc(CNC(=O)/C(C#N)=C/c2cccc(OC)c2OC)cc1` the inhibition was 78.2% (active). In the case of `COc1ccc(CCNc2cc(C)nc3c(-c4ccc(Cl)cc4)c(C)nn23)cc1OC`, the inhibition is reported as 24% (inactive). With `COc1ccc(C(=O)OCC(=O)c2cc(C)n(CC3CCCO3)c2C)cc1[N+](=O)[O-]` (configuration not stated) the inhibition was 6% (inactive). For `O=C(COC(=O)CCOc1ccccc1)Nc1cc(S(=O)(=O)N2CCCCC2)ccc1Cl`, the inhibition was 30.2% (inactive). In the case of `O=C(CCCN1C(=O)/C(=C/c2ccccc2)SC1=S)Nc1ccc(O)cc1`, the inhibition is reported as 28.7% (active). For `CCOC(=O)c1ccccc1N1C(=O)C2Sc3[nH]c(=O)sc3C(/C=C/c3ccccc3)C2C1=O` (configuration not stated), the inhibition was 15.4% (inactive). For `N/C(=N\OC(=O)Cc1ccccc1[N+](=O)[O-])c1ccc(Br)cc1`, the inhibition was 55.3% (active). In the case of `Fc1ccc(/C=N/Nc2nc(-c3cccnc3)nc3ccccc23)cc1`, the inhibition is reported as 33.9% (active). With `CCNC(=S)N(CCc1c(C)[nH]c2ccc(C)cc12)Cc1ccco1` the inhibition was 24.5% (inactive). For `CCC(=O)Nc1nc2ccccc2n1Cc1ccccc1C`, the inhibition was 18% (inactive). With `CC1CCc2c(sc3nc4n(c(=O)c23)CCS4)C1` (configuration not stated) the inhibition was 37.5% (active). For `Cc1ccc(N2C(=O)C(Cc3ccccc3)NC2=S)cc1` (configuration not stated), the inhibition was 16.7% (inactive). In the case of `CN(C)N1C(N)=C(C#N)C(c2ccc(Br)cc2)C2=C1CCCC2=O` (configuration not stated), the inhibition is reported as 8.4% (inactive). With `O=C1[C@@H](c2ccccc2)[C@@H](c2ccccc2)N1c1cccnc1` the inhibition was 66.5% (active). For `O=C(CN1CCN(c2ccc(F)cc2)CC1)Nc1cccc(C(F)(F)F)c1`, the inhibition was 23.8% (inactive). For `CC(C)(C)NC(=O)NC(=O)COC(=O)CCC1CCCCC1`, the inhibition was 37.9% (active). With `Cc1cc(C)c(S(=O)(=O)c2ccccc2)c(OC(=O)c2c(F)cccc2Cl)n1` the inhibition was 41.5% (active). With `CCOC(=O)c1ccc(NC(=O)c2nc[nH]c2C(=O)NCc2ccccc2)cc1` the inhibition was 41.4% (active). For `CC(=O)Oc1ccc2c(c1)C(=O)c1ccccc1C2=O`, the inhibition was 31.1% (active). For `COc1ccc(-c2oc3ncn(Cc4ccco4)c(=N)c3c2-c2ccc(OC)cc2)cc1`, the inhibition was 17.6% (inactive). With `Cc1cc(C)n(-c2nc(SCC(=O)N3CCCC3)c3c4c(sc3n2)CCCC4)n1` the inhibition was 40.1% (active). With `CC(NC(=S)Nc1ccccc1)C1COc2ccccc2O1` (configuration not stated) the inhibition was 37.4% (active). With `N/C(=N\OC(=O)CCC1CCCCC1)c1ccccn1` the inhibition was 45.5% (active). For `Cc1cccc(NC(=S)N2CCC(c3nc4ccccc4s3)CC2)c1`, the inhibition was 30.5% (inactive). In the case of `CCOC(=O)/C=C/c1ccc(C(F)(F)F)cc1S(=O)(=O)NC(C)(C)C`, the inhibition is reported as 29.9% (inactive). With `CCC(C)(C)n1nnnc1CN1CCN(c2nc3ccc(C)cc3cc2C#N)CC1` the inhibition was 35.2% (active).
